Whole data set: some 25,000 sequences, median “ln(normalized median fluorescence intensity)” near 9.3, cut for the highest 2% near 10. The sample holds the highest values, similar sequences and a random draw of the others, so the mix is not that of the screen.
system: PF3D7_0420300 AP2 domain 1 (GST-tagged); test: gcPBM binding intensity (ln(normalized median fluorescence intensity)); higher = stronger DNA binding
How it was run: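 GST-tagged P. falciparum DNA-binding domains produced in E. coli were incubated for 1 h on an Agilent 4 × 180k array of primer-extended double-stranded 36-bp intergenic genomic probes with negative controls. Binding intensity is the highest Masliner-normalised natural-log median intensity across replicate spots of either probe orientation, with bound protein detected by Alexa488 anti-GST antibody at 488 nm.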

Sequence | gcPBM binding intensity (ln)
TTTACAAAAAATTATACACACACGTACAGATAAATA [CACACA_site4678] | 9.89
TTATATAACATTATTTGTACATATAAAATATGGATG [XGTACX_site8526] | 9
TTAAAACCAAAACACAGTACATATATATATATATAT [XGTACX_site5668] | 9.4
CACGCGCACGAACACACACACACACGCATATAAATA [CACACA_site7103] | 10.3
TATACGTATACCTATACACACATATATATATATATA [CACACA_site1273] | 9.49
ACCGTGGGAAGACACACACACACACCCACATATATA [CACACA_site333] | 10.2
TATATATATTTATACACACACATATATTTATATATT [CACACA_site484] | 9.7
AAAAAAAAAAAAAGTACACACATACATATAAATATA [CACACA_site8533] | 9.72
AGTATTCACTTAATATGTACATATTTATTATAAGAG [XGTACX_site3434] | 9.11
AAAAAAAATACATACACACACACACCCACATATATA [CACACA_site3561] | 10.1
AACTTTTAGAAGAACACACACATATAGATTATGACC [CACACA_site6256] | 9.86
CTCTTGTCATTTTGCACACACACATGTATAGGTTAT [CACACA_site3057] | 10.2
AATGCCTTGTTGAGGTGTACTGAATGTTATTTTAAT [XGTACX_site3255] | 9.19
TAAATATATTTATACACACACACCAAAGCAATAGAT [CACACA_site7393] | 10.3
CATATACATCCACATACACACATACACCCATACACA [CACACA_site5038] | 9.74
CCCATTTTGACAAAAAGTACAAGTTCAGGTTTTATA [XGTACX_site1532] | 9.22
AAAAAAAAGAAAAACACACACATATATATATAGAAT [CACACA_site1006] | 10.2
AATACAATTTATAACACACACACAAGAATACCTATA [CACACA_site6705] | 10.3
TACTCCTCAATATTATGTACATATAATAGTTATAAA [XGTACX_site8551] | 9.23
AGAAGCATACATCAAGCACACACACCCACACCCACA [CACACA_site8014] | 9.99
ATAATATAACACAAATGTACAAAAAATAAATAAATA [XGTACX_site385] | 9.51
ATTATATATAATATAGTGCATGTAAAAAATAAAACA | 9.48
GCTCAATTTTTGGGTACACACAAATGTATAAGAATA [CACACA_site7178] | 9.22

Sequence | gcPBM binding intensity (ln)
CACGCATACGGACACACACACACACCGATATATATA [CACACA_site4521] | 10.3
AAAAAGAAAAAAAACACACACAAATATAAATAAATA [CACACA_site1183] | 9.98
TATATATATAATATTGCACACAAAATTAAAAGTAAA [CACACA_site7889] | 9.47
TATATTTATTATAATTGTACATAAAATAAACTAAGA [XGTACX_site4318] | 9.19
CATTATGATTAAATATGTACATATTATTATATAAAT [XGTACX_site2477] | 9.08
AATATATAAGCTGTTCTATTCAAGAATTATATCTTA [CACACA_negctrl_site270] | 9.06
ATTATGCACAGACACACACACACACTACTAAAAAAT [CACACA_site7252] | 10.1
TTAATTATAATTATATGTACGAACTTTTTTTTTTTT [XGTACX_site6586] | 9.14
CATATATAAATATATACACACATACATACATACATA [CACACA_site5988] | 9.67
CACAGTGATATAAAAACACACATGAATTATAATTTC [CACACA_site1667] | 9.43
CAAACATTTTAATGTACACACACCCACAGACAAACA [CACACA_site5522] | 9.78
CACGCATACAGACACACACACACACCCATATATATA [CACACA_site636] | 10.2
AGATAAAAAAAGTACACACACACATATATATATATA [CACACA_site3072] | 9.82
TAAACACCCATACATACACACATACATACACCCATA [CACACA_site5125] | 9.58
TAAATAAATACATACACACACATACCTATATTTATA [CACACA_site7466] | 9.93
TATTAAACTGGACACACACACACACCCATATATAAA [CACACA_site4579] | 10.2
CATGTGTTCTATATTTATGTCTAACTTTTTAATTAA [CACACA_negctrl_site904] | 9.43
GTATAATATGAACACACACACACACGCAAAAAAAAA [CACACA_site7036] | 10.1
TTGGCATACAGACACACACACACACGCCCACATATA [CACACA_site6425] | 10.2
TATATACCTATATACACACACATATATTATAGATAT [CACACA_site6266] | 9.82
AATGTGTATATATATACACACACATATATATATTTT [CACACA_site8596] | 9.75
TATATATATATGTGTATACACACCTGATAAAGGTAT [CACACA_site2653] | 9.42
CTTGTCATTTGGCACACACACATGTATAGGTTATTA [CACACA_site5656] | 9.9

Sequence | gcPBM binding intensity (ln)
CATACATACAGACACACACACATATATATATATATA [CACACA_site2920] | 9.91
GTAAAAAAATAGCACACACACAAAAACACGCACAAA [CACACA_site6723] | 10.2
TGGGAATAAAAACACACACACACACCGATATATATA [CACACA_site5875] | 10.3
TATAAGAGAATATATACACACAAAAATAAATACAGT [CACACA_site5000] | 10.3
TATAAATAAAGCAGTACACACATTTATTTTAGATAC [CACACA_site7566] | 9.61
CCATTTTTTTTATACGCACACGTCATACTTTTAAAA [CACACA_site4988] | 9.46
AGGAATATCGAAAACTGTACTTGTATGTTTCATAAA [XGTACX_site6143] | 9.02
ATATTACGCACAAAAAAAAAAAAAAAAAAAAAAAAA [CACACA_negctrl_site941] | 8.77
GAATAATCCAAACACACACACACACCCGAATAAATA [CACACA_site482] | 10.2
CACAATGGTTTATATACACACTGTTGCAAATTCTTC [CACACA_site5659] | 9.45
AAGCATACATCAAGCACACACACACCCACACCCACA [CACACA_site372] | 10.1
ATATAAATAAACAGGTGTACTATAATGTTCATAGTA [XGTACX_site1553] | 9.47
AGAAAGAAAATATATACACACAAAAAAAAATATATA [CACACA_site1412] | 9.93
ATTATTACACAACGTTGTACATTTCAATATTTTTAT [XGTACX_site5096] | 9.52
TATATACCTATATACACACACATATATAAATAAATA [CACACA_site7341] | 9.86
TAGTAGTTATCACTAACATGCAATAATATTATTTAA [TGCATGCA_site161] | 9.08
ACAACATATGTTATCACACACATATAAATATAAATA [CACACA_site7038] | 9.54
CACATACAGATATATACACACAAATATAAATACACA [CACACA_site6512] | 9.98
TGTATTAATATGGTAATACACACTAATATACTTTTG [CACACA_site1610] | 9.38
TAAATACAGACATATACACACATATATATATATATA [CACACA_site4382] | 9.28
AACATATAAAAATGTGCACACACACCCATATATATA [CACACA_site1525] | 9.97

From the supplement of paper PMC11417369
